Screening data deposited in PubChem BioAssay by National Center for Advancing Translational Sciences (NCATS).
SARS PLpro yeast: blocks SARS-CoV papain-like protease in a yeast assay | S. cerevisiae expressing SARS-CoV PLpro, growth rescue | Potency, µM (top dose mostly 32.9 µM), for inactives: top-dose activity, positive = growth rescue, hits mostly activators | hit rate 0.19% among 330,000; note: potency is the fitted concentration of half-maximal effect; 0% is about no effect; nearly all actives have a fitted effect of over 55% in size
Shiga toxin inh: inhibitors of Shiga toxin in Vero cells; Vero cells, Shiga toxin protein synthesis inhibition reporter; inhibition, % at 38.7 µM; hit rate 9.2% among 290,000; AID 2315; in the data active = inhibition mostly above about 28%, no sharp cut-off; inactive = mostly below about 43%; note: 0% is about no effect
CHX counter: counter-screen for Shiga toxin inhibitors: cycloheximide protein synthesis inhibition. cell reporter, cycloheximide protein synthesis inhibition counterscreen. max response, %. hit rate 12% among 300,000; in the data active = max response mostly above about 13%, no sharp cut-off; inactive = mostly below about 14%; note: read at 38.3 µM for the half of the compounds with a filed dose; 0% is about no effect
NS1 function inh: blocks influenza NS1 protein function | Potency, µM (highest dose often 46.1 µM), inactives show at the top dose activity, positive = more growth | hit rate 0.4% among 270,000; note: potency is the fitted concentration of half-maximal effect; actives are rising curves; nearly all actives have a fitted effect of over 50% in size
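Growth recovery, yeast-based: influenza A NS1 expressed in S. cerevisiae causes slow growth, and suppressors are detected by OD600. The parent strain without NS1 is used as positive control.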
* marks the source's active call; other numbers are inactive results; i = inactive; ? = inconclusive; · = no result given; + = active, no number; [ ] = dose if it differs, or a comment. Compounds with a hit are over-represented: about 12% of the library has one in this group of screens. Unless noted, calls come from the whole dose curve.

SMILES	SARS PLpro yeast	Shiga toxin inh	CHX counter	NS1 function inh
Cc1ccc(NC(=O)C2CCCCC2C(=O)O)cc1C (stereo not given)	0%	-3	-1	-1%
CCCc1nnc(NC(=S)Nc2ccccc2)s1	4%	42*	27*	·
O=C(CCCCCN1C(=O)c2ccccc2C1=O)Nc1ccc2c(c1)OCCO2	-3%	47	18	-6%
COc1ccc(CNC(=O)COC(=O)c2ccc(Br)o2)cc1	7%[6.58 µM]	·	·	·
COC(=O)c1oc2ccc(OC)cc2c1N	-5%	63*	28*	3%
C/C(=N\NC(=O)c1cccc(N/N=C(\C)c2ccccc2)c1)c1ccccc1	22%	144*	72*	20%
CCCCn1cnc2cc(C)c(C)cc21	0%	21	-3	-7%
On1c(-c2ccc(Cl)cc2)nc2ccccc21	-17%	63*	43*	·
OCCC#Cc1ccc(CN2CCN(Cc3ccccc3)C(CCO)C2)cc1 (stereo not given)	0%	-4	-3	-7%
O=C(Nc1ccc(Nc2ccccc2)cc1)c1ccc(Cl)c([N+](=O)[O-])c1	-13%	6	0	-73%
CC(=O)Nc1ccc(NC(=O)c2ccc([N+](=O)[O-])cc2Cl)cc1	3%	29	-1	-2%
CCOc1ccc(-c2cc(CCCC(=O)NCCC(C)C)no2)cc1	0%	134*	25*	·
Cc1c(C(=O)N2C[C@@H](C)O[C@@H](C)C2)oc2c(F)cccc12	1%	70*	40*	-17%
O=C(Nc1cccnc1)c1ccc(Cl)c(Cl)c1	-11%	·	24*	-49%
O=C(CCC(=O)N(CC(=O)NC1CCCCC1)c1ccc2c(c1)OCCO2)Nc1ccccn1	-1%	15	21*	1%
O=[N+]([O-])c1cccc(-c2nnc(SCc3cccnc3)o2)c1	1%	35	13*	-3%
COc1cccc(NC(=O)CSc2nnc(COc3ccc4c(c3)CCCC4)o2)c1	3%	30	-2	6%
COc1ccc(OC)c(Nc2nc(=O)c3cccnc3s2)c1	-2%	7	4	8%
O=C(Nc1ccc(S(=O)(=O)N2CCCC2)cc1)C1CCN(S(=O)(=O)c2ccc(F)cc2)CC1	-1%	·	·	·
COc1cccc(NS(=O)(=O)c2ccc3[nH]cc(C(=O)NC(C)c4ccccc4)c(=O)c3c2)c1 (stereo not given)	·	5	51	·
CCOC(=O)c1c(C)[nH]c(C(=O)CN2C(=O)NC3(CCCC3)C2=O)c1C	0%	52*	29*	0%
CCOc1ccccc1C(=O)NCC(=O)OCC(=O)c1ccc2c(c1)OCCO2	2%	17	6	-10%
O=S(=O)(NCCOc1ccccc1F)c1cccc(Br)c1	-7%	·	·	·
O=C(Cn1c(=O)oc2ccccc21)NCC1COc2ccccc2O1 (stereo not given)	8%	-5	-4	-1%
Cc1cc(C)n2c(SCc3cccs3)nnc2n1	-5%	+	15*	-40%
SMILES	SARS PLpro yeast	Shiga toxin inh	CHX counter	NS1 function inh
COc1ccc(C(=O)Nc2cccc3ccccc23)cc1	0%	32	21*	2%
O=C1CCCCC2CCCCN12 (stereo not given)	·	i	9	·
CC(=O)c1c(O)cccc1O	·	-15	-12	·
Cc1ccc(C(=O)Nc2cccc3ccccc23)cc1	3%	35*	29*	-5%
Cc1ccc(Nc2c(-c3ccc(N(C)C)cc3)nc3ncccn23)cc1	-1%	21	14	6%
O=C(c1cc(F)ccc1F)C1CCCN(C(=O)CCN2CCCCO2)C1 (stereo not given)	1%	23	17*	3%
Cc1nn(CC(=O)NCCc2ccc(Cl)cc2)c(=O)c2cccn12	-5%	-2	11	-10%
O=C(Nc1sc2c(c1C(=O)O)CCCC2)c1ccc(F)cc1	-20%	49*	33*	-75%
Nc1nc(OCC(F)(F)F)cc(Oc2ccccc2F)n1	0%	80*	22*	-11%
COc1ccc(NC(=O)Nc2nc3ccccc3s2)cc1	-1%	114*	44*	-42%
C/C(=N\NC(=O)COc1ccc(C(C)(C)C)cc1)c1ccc(-n2ccnc2)cc1	-47%	31	31*	-15%
Cc1cccc(C)c1NC(=O)c1sc(N)nc1-c1ccccc1	4%	-6	-5	·
CC(C)c1ccc(-c2nnc(N)s2)cc1	-32%	54*	66*	-20%
COc1ccc(N(CC(=O)NCCSc2ccccc2)S(=O)(=O)c2ccccc2)c(OC)c1	5%	·	·	·
N#Cc1ccccc1NC(=O)COC(=O)c1ccc2c(c1)OCCO2	-2%	29	19*	-12%
CCN(CC)C(=O)[C@H]1CC(CC(=O)NCC23CC4CC(CC(C4)C2)C3)C(=O)N2CCc3c([nH]c4ccc(OC)cc34)[C@]12C (stereo not given in full)	1%	·	·	·
CCOc1ccc(S(=O)(=O)Nc2nc3ccccc3nc2Nc2ccc(N3CCOCC3)cc2)cc1	-23%	4	13*	11%
COC(=O)c1cccc(-n2nnnc2SCC(=O)Nc2nc3c(s2)CCCC3)c1	-1%	1	-3	8%
COc1cc(OC)c(-c2nc3cnccc3n2C)cc1OC	2%	-5	1	-7%
COc1ccccc1/C=N\Nc1ccccc1[N+](=O)[O-]	0%	73*	49*	-3%
COc1cccc(CNC(=O)C(=O)NCC(c2ccco2)N2CCOCC2)c1 (stereo not given)	27%	-9	5	-8%
COC(=O)C1NN=C(C(=O)c2ccc(Cl)cc2)C1c1ccc(OC)cc1 (stereo not given)	6%	-13	-2	-4%
O=C(/C=C/c1cccnc1)c1ccc([N+](=O)[O-])cc1	-20%	-7	-4	-7%
Cc1ccc(S(=O)(=O)CCc2nc3ccccc3s2)cc1C	-4%	25	13*	-17%
COc1cc(-c2ccc(NC(=O)NC3CC3)c(OC)c2)ccc1NC(=O)NC1CC1	-1%	23	11	5%
SMILES	SARS PLpro yeast	Shiga toxin inh	CHX counter	NS1 function inh
COc1cccc(OC)c1C(=O)Nc1cccc(-c2nc3ccccc3[nH]2)c1	1%	26	0	1%
Cc1nn(CCOc2ccccc2)c(=O)n1-c1ccc(Cl)cc1	8%	76*	30*	·
O=C(Nc1cc2c3c(c1)CC(=O)N3CCC2)c1ccc(Cl)cc1	3%	·	·	·
N#CC1=C(Nc2ccc(Br)cc2)CCC1	1%	23	-1	12%
CCOC(=O)C1CCN(C(=O)C2CCN(c3nnc(-n4cccc4)s3)CC2)CC1	-4%	-4	13	6%
N#Cc1c(SCC(=O)Nc2nccs2)nc2c(c1-c1ccco1)CCCC2	-2%	4	17*	?
Cc1cc(=O)[nH]c(SCCOc2ccc(OC(C)C)cc2)n1	-19%	47*	31*	-42%
CCCc1nnc(NC(=O)CCC(=O)NC2CCCCC2)s1	9%	-7	-2	15%
O=C(CSc1ncnc2scc(-c3ccc(F)cc3)c12)c1ccc2c(c1)OCCO2	-7%	15	16*	?
COc1cc(C(=O)Cc2nc3ccccc3n2C)cc(OC)c1OC	-5%	21	8	-1%
CCN(CC)C(=O)c1ccc(-c2cccs2)s1	-2%	93*	56*	-36%
COc1ccc2c(c1)CC/C(=C/c1ccccn1)C2=O	-7%	100*	55*	-32%
O=C(NNc1ccc(C2CCCCC2)cc1)C(O)(c1ccccc1)c1cccs1 (stereo not given)	-31%	37	16*	-6%
